Bioassay records deposited in PubChem BioAssay by National Center for Advancing Translational Sciences (NCATS).
Anesthetic bind: binds horse apoferritin like a general anesthetic | P02791 | apoferritin/1-aminoanthracene competitive binding, fluorescence | Potency, µM (top dose mostly 77.5 µM), for inactives: top-dose activity change, negative = displacement, hits mostly inhibitors | 350,000 compounds, 0.074% hits | AID 485281; also: potency is read from the fitted curve at half-maximal effect; % is scaled to controls: 0 for no effect and ±100 for the full control effect; nearly all actives have a fitted effect of over 20% in size
Target sequence (P02791 2-175 limits assumed): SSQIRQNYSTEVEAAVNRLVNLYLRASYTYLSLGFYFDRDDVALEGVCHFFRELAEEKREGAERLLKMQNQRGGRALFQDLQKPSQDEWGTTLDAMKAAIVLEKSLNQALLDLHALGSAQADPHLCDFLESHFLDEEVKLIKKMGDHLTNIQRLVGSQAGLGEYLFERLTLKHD
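Read-out: endpoint 1-AMA fluorescence, excitation 380 nm and emission 535 nm, after compounds sit 10 min at room temperature with 10 uM horse-spleen apoferritin in 50% saturated 1-AMA/PBS. Values come from four-parameter Hill fits.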
a7 integrin act: integrin-mediated muscular dystrophy alleviation activation; 350,000 compounds, 0.064% hits; alpha7betagal myoblasts, beta-gal FDG fluorescence, 48 h; Potency, µM (titrated, usually from 38.3 µM), for the others: at the top dose activation, usual class: activators;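 also: potency is read from the fitted curve at half-maximal effect; 100% = response of the positive control SU9516; nearly all actives have a fitted effect of over 60% in size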
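alpha7betagal+/- myoblasts (passage 13, 250/well) treated 48 h at 37C with compounds at 1:260 dilution of DMSO stock. Lysed, then beta-galactosidase activity read as FDG fluorescence (ex 480/em 540) after 30 min, with pre-read for autofluorescence.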
CBFb RUNX1 block: inhibitors of human CBF-beta and RUNX1 interaction; AlphaScreen CBFb-His/RUNX1-biotin binding, biochemical; Q01196+Q13951; 230,000 tested, under 10 active; AID 1477; Potency, µM (highest dose often 59.8 µM), for inactives: at the top dose activity, negative = inhibition, most hits filed as inhibitors; also: % of control where 0% means no effect
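Room-temperature protein-protein interaction test with 30 nM each of His-tagged CBF-beta and biotinylated RUNX1, 15 min with compound, then 90 min with nickel plus streptavidin beads. Signal read in AlphaScreen mode.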
N370S GC mod: N370S glucocerebrosidase modulation, Gaucher chaperone candidate. P04062. Potency, µM (doses to about 59.4 µM), for inactives: at the highest dose activity change, negative = inhibition, usual class: inhibitors. 330,000 compounds, 0.092% hits. N370S GC spleen homogenate, 4MU-glucoside fluorescence;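 also: potency is read from the fitted curve at half-maximal effect; 0% = full enzyme activity and -100% = no enzyme basal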
ClpP mod: qHTS Assay for Activators of ClpP | ATP-dependent Clp protease proteolytic subunit (Bacillus subtilis (strain 168)), P80244 | purified B. subtilis ClpP, FRET peptide cleavage, 20 min | Potency, µM (top dose mostly 57.5 µM), without a hit: at the highest dose activity change, negative = active | 340,000 compounds, 1.9% hits | AID 651965, 2013; active = well fitted falling curve with a large enough effect; inconclusive = small, poorly fitted or top-dose-only effect; inactive = no such curve, though single readings can be large or run the other way; also: potency is read from the fitted curve at half-maximal effect; the source files actives as falling curves though it sought activators and does not explain the sign; nearly all actives have a fitted effect of over 65% in size
Target sequence (P80244 whole entry, looked up): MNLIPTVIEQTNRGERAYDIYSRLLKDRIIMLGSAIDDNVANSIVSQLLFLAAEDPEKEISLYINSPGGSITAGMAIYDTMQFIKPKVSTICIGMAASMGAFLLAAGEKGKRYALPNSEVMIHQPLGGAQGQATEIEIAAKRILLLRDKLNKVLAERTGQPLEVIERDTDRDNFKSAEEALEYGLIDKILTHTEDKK
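Buffer: 100 mM Tris/HCl pH8, 100 mM KCl, 0.05% low protease BSA, 2.5% glycerol, 0.01% Tween-20. ClpP 10 microg/mL final; 20 min RT; delta FRET normalized to ADEP and DMSO controls.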
GRP78 ERSR act: inducers of ER stress response in human glioma cells. U87-MG GRP78 promoter luciferase reporter, 16 h. 420,000 compounds, 0.02% hits. Potency, µM, for the others: at the top dose activation, actives largely listed as activators; also: potency is read from the fitted curve at half-maximal effect; series mostly up to about 76 µM; % of control where 0% means no effect; nearly all actives have a fitted effect of over 35% in size
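Stably transfected U87-MG glioma cells carrying a GRP78-based luciferase sensor; 16 h compound incubation. Luminescence end-point read 10 min after Bright-Glo addition at room temperature.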
The depositor's hits bear a star; i = inactive; u = inconclusive; x = no result given; [ ] = remark or other dose. The full list was thinned out, with hits kept by preference. Unless noted, calls follow the shape of the dose curve; as a rule, active = well fitted curve in the direction sought with a large enough effect; inconclusive = small, poorly fitted or top-dose-only effect, or another doubt; inactive = no such curve, though single readings can be large; an effect the other way counts as inactive or inconclusive.

SMILES | Anesthetic bind | a7 integrin act | CBFb RUNX1 block | N370S GC mod | ClpP mod | GRP78 ERSR act
CCOc1cc2c(C#N)c(N3CCNCC3)nc(N)c2c(N)n1 | 37% | -27% | 2% | -27% | 35µM* | -6%
CC(C)(O)C#Cc1ccc(CN2CCc3nnc(CNC(=O)c4cccc(F)c4)n3CC2)cc1 | x | x | x | x | x | -4%
N#CC1=C(N)Oc2c(ccc3cccnc23)C1c1cccnc1 (stereo not drawn) | 35% | -40% | u | -19% | 25µM* | -4%
Cc1c(C(=O)NC2CCCCCC2)sc2ncnc(NCC3CCCO3)c12 (stereo not drawn) | x | x | x | x | x | 3%
O=C(NC1CC1)[C@@H]1C[C@@H](Sc2nc3ccccc3[nH]2)CN1CC1CCCCC1 | x | x | x | x | x | -2%
Cc1ccc(CNc2nc3cc(-c4ccccc4)sc3c(=O)n2C)c(C)c1 | x | x | x | x | 28µM* | -2%
O=C(Nc1cccc2ccccc12)N1CC=CCC1 | u | -6% | 10% | x | 28µM* | 2%
O=C(/C=C/Nc1ccc([N+](=O)[O-])cc1Br)c1cccc2ccccc12 | 59% | 18% | -2% | -18% | 25µM* | 6%
Nc1ccccc1Nc1cc(-c2ccccc2)nn1-c1cccc(Cl)c1 | 40% | u | -23% | 1% | 1% | -3%
COc1ccc(-n2cc(C(=O)NCCc3cc(OC)ccc3OC)c3ccccc3c2=O)cc1 | u | x | x | x | -5% | 8%
CN1Cc2c(N3CCOCC3)nc3sc(C(=O)c4ccccc4)c(N)c3c2CC1(C)C | -1% | 45% | -7% | 5% | x | -5%
c1ccc(CNc2nc(-c3cccs3)nc3ccccc23)cc1 | -4% | 0% | -1% | 0.5µM* | x | -2%
CC(C)(C)C(=O)Nc1nnc(SCC(=O)Nc2nccs2)s1 | -13% | 15% | x | -8% | 20µM* | 0%
Cc1cccc(N2C(S)=C(C#N)C(=O)NC2c2ccco2)c1 (stereo not drawn) | -10% | -11% | 7% | -10% | x | 0%
O=C(Cc1ccc(F)cc1)NO | x | x | x | x | -2% | x
COc1ccc(-c2c3c(=O)n(C)c(=O)n(C)c3cn2-c2cc(OC)ccc2OC)cc1 | u | 9% | -21% | 10% | 28µM* | 1%
COc1cc(C(C)=O)ccc1OCCCN1CCC(c2noc3cc(F)ccc23)CC1 | x | x | x | x | x | -1%
COc1ccccc1-c1nc(C#N)c(N2CCN(c3ccccc3)CC2)o1 | -2% | 17% | u | 18% | 28µM* | 0%
CCOC(=O)N1CCN(Cc2ccc3c(c2)CN(C(=O)c2cc(-c4ccccc4)on2)CCO3)CC1 | x | x | x | x | x | -5%
O=C(N/N=C/c1cn(-c2ccccc2)nc1-c1cccs1)c1ccccc1F | -9% | -31% | -15% | -11% | u | 5%
CC1(C)Cc2c(cnn2-c2ccc(F)cc2)C(NC(=O)CCN2CCCCO2)C1 (stereo not drawn) | -5% | 5% | x | 0% | 25µM* | 4%
O=C(Cc1ccc([N+](=O)[O-])cc1)Nc1nnc(C2CC2)s1 | -10% | -2% | -2% | 2% | 25µM* | -4%
CC(C)(NC(=O)c1cc(Cl)c2ccccc2c1O)C(=O)O | 37% | 2% | 1% | u | 4% | 6%
CCC(=O)c1ccc(OCC(=O)Nc2nc(-c3cccnc3)cs2)cc1 | x | 6% | x | -4% | 32µM* | -4%
S=C(c1ccc(Br)cc1)N1CCCC1 | -11% | 10% | x | 6% | 25µM* | -3%
SMILES | Anesthetic bind | a7 integrin act | CBFb RUNX1 block | N370S GC mod | ClpP mod | GRP78 ERSR act
CCNC(=O)c1c(O)c2ccccc2[nH]c1=O | -3% | -34% | -2% | 15% | 25µM* | -1%
COCCn1nnnc1CN(Cc1ccco1)Cc1cc2cc3c(cc2[nH]c1=O)OCO3 | 11% | 0% | 0% | 4% | 28µM* | 0%
COc1ccccc1C(=O)Nc1ccc(S(=O)(=O)Nc2cc(C)on2)cc1 | 0% | 6% | 5% | 0% | 25µM* | -6%
CC1(C)Cc2c(c(N3CCOCC3)nc3sc(C(N)=O)c(N)c23)CO1 | 2% | -17% | 12% | -29% | -1% | -2%
CCOc1cc2c(C#N)c(N3CCCCC3)nc(N)c2c(N)n1 | u | -19% | -3% | x | 25µM* | 6%
Oc1ccc(C(=S)N2CCCCC2)cc1 | u | -1% | -1% | -4% | 1% | u
CCOC(=O)c1ccccc1NCN1C(=O)CSC1=O | 9% | 10%[7.66 µM] | 8% | 0% | 28µM* | -2%
CC(C)Cn1c(N)c(C(=O)NCCN2CCOCC2)c2nc3ccccc3nc21 | 125% | -29% | 1% | u | 28µM* | -3%
Cc1nc(NCc2ccco2)c2c(C)c(C)sc2n1 | -14% | -17%[7.66 µM] | 2% | 5% | 0% | 0%
CCNC(=O)c1cc2c(=O)n3cccc(C)c3nc2n(Cc2ccc(C)cc2)c1=N | 5% | -9% | 1% | 3% | 4.5µM* | -5%
COCCCNC(=O)c1cnc2sc(N3CCCCC3)nn2c1=O | -11% | x | x | x | 4% | -4%
COc1cccc(CNS(=O)(=O)c2cn(C)cn2)c1 | -5% | -6% | -1% | u | 14µM* | 2%
COc1ccc(-c2cc3nc(N)cc(=O)n3[nH]2)cc1 | -11% | x | x | x | 4% | 0%
COCc1ccc(-c2c(-c3ccc(OC)cc3)oc(=O)c3cc(OC)c(OC)cc23)cc1 | x | 0% | x | x | 32µM* | -3%
COc1cc(=O)n2c(c1C(=O)NCc1nonc1C)CCN(Cc1c[nH]c3ccccc13)CC2 | x | x | x | x | x | -5%
Cc1ccccc1NC(=O)c1c(C)[nH]c(=S)c(C#N)c1-c1ccco1 | -4% | 18% | -13% | -1% | 14µM* | -5%
Cc1ccc(Nc2cc(C)nc(-c3ccccc3O)n2)cc1 | -14% | 19% | 10% | u | u | 4%
COC(=O)c1ccc(CNCC(O)COc2ccc(-c3ccccc3)cc2)cc1 (stereo not drawn) | -4% | -8% | x | -22% | x | -2%
COc1ccc(-c2cc(=O)oc3c4c(ccc23)OCN(Cc2cccc(OC)c2)C4)cc1 | 187% | x | x | x | 32µM* | 2%
O=C(CN1CCN(c2ccccc2F)CC1)Nc1ccccc1F | -12% | -6% | 1% | 6% | -4% | -2%
COCn1c(-c2cccc(Br)c2)nc2ccccc21 | u | 16% | 2% | -2% | u | 7%
O=C(Oc1ccc(Br)cc1C(=S)N1CCCC1)c1ccccc1Cl | -13% | 9% | -4% | -1% | -3% | -4%
Cc1cccc(N2CCN(C(=O)c3cccs3)CC2)c1C | -14% | -7% | x | -11% | 5% | -3%
Cc1cc(F)ccc1S(=O)(=O)Nc1ccccc1C(=O)NCc1ccccn1 | -10% | i | 4% | -3% | x | -5%
